The structures appear in SMILES notation. Screen size: about 69,000 compounds; about 8,600 (12%) showed an effect of 50% or more. This is one part of a sample in which strong results are shown more often than they occur.

For this experiment, the system named is Plasmodium berghei. Briefly: Screen against P. berghei liver stage (PbLuc), transformed with Luciferase, at 10uM. Format: functional, HepG2. The note with it: tested at 10 uM.
As for `COCCCN1CCc2cncnc2C1`, the INHIBITION is 40.3%. To `O=C(c1ccccc1F)N1CCC2(CC1)CC(Oc1ccccn1)CO2` (stereo not drawn) belongs 46.6%; to `CC(Cn1cccn1)C(=O)N1CCC(Nc2cccnn2)CC1` (stereo not drawn), 53.7%; to `Cc1ncsc1-c1nnc(C2CCN(Cc3ccccc3Cl)CC2)o1`, 29.3%.

Consider `Fc1cccc(-c2nnn3c2COC(CNCc2nccs2)C3)c1` (stereo not drawn), for which the INHIBITION is on record as 50.3%. Consider `COc1ccccc1CNC(C)c1ccc(-n2ccnc2)cc1` (stereo not drawn), for which the INHIBITION is listed as 70.3%. With `CCNc1cc2c(nn1)CCN(C(=O)c1ccnc(N(C)C)c1)C2`, the INHIBITION came out at 4.59%. To `CN1CC2(CCCN(c3cc(N4CCCCC4)ncn3)C2)OC1=O` (stereo not drawn) belongs 60.1%. For the compound `Cc1ccc(C(N)c2cccs2)cc1` (stereo not drawn), the INHIBITION came to 61.5%.

On to `CSc1ccc(C(=O)N2C[C@@H]3CC[C@H]2CN(Cc2cccnc2)C3)cc1`, for which the INHIBITION stood at -5.19%.

With `Cc1nc(N)cc(N2CCCC(COc3cccc(F)c3)C2)n1` (stereo not drawn), the INHIBITION is listed as 73.8%.

For `CCc1nc(CN2CCCC(N(C)CCc3cccs3)C2)no1` (stereo not drawn), the INHIBITION worked out at 56.6%. To `COc1ccc(S(=O)(=O)C(F)(F)F)cc1NC(=O)CSCC#N` belongs 48.3%; to `CN(C)C(=O)N1CC[C@H]2[C@H]1CCN2c1nncs1`, 2.4%; to `CCN(CC)[C@H]1C[C@@H](Cc2cc(CO)on2)C1(C)C`, 17.4%.

On to `O=C1CCCC2=Nc3nonc3NC(c3ccccc3F)C12` (stereo not drawn), for which the INHIBITION is listed as 12.3%. With `COCCNC(=O)C1CN(Cc2nccs2)Cc2ccnn2C1` (stereo not drawn) the figure was 29.9%; with `Cc1nc(C)n(CC2CCCCN2Cc2cnc(C)s2)n1` (stereo not drawn), 30.6%; with `CCc1ncc(-c2nccn2-c2cccc(CC(=O)O)c2)cn1`, 16.3%. To `Cc1noc(C)c1CNc1cccc(C(=O)N(C)c2ccccc2)c1` belongs 59.1%. To `O=C(Nc1ccc(Cl)cc1C(=O)NCCN1CCOCC1)c1ccco1` belongs 32.3%; to `Cc1nccn1CC1CCCN1S(=O)(=O)Cc1cccc(C#N)c1` (stereo not drawn), 45.7%.

For `O=C(NCc1sc2ccccc2c1Cl)c1cc2n(n1)CCNC2`, the INHIBITION is listed as 25.1%. With `Cc1cccc(C)c1OCC(=O)N1CCOCC1c1ncon1` (stereo not drawn) the figure was -53.2%. With `CCc1cnc2c(c1NCc1ccncc1)c(=O)n(C)c(=O)n2C` the figure was 2.3%; with `O=C(Nc1ccc(-c2nnc[nH]2)cc1)C1CCN1Cc1ccccc1` (stereo not drawn), -17.3%; with `CCNc1cc2c(nn1)CCN(C(=O)c1cccc(CSC)c1)C2`, 37.3%. With `Cc1nccc(CNc2cc(N3CCCC3CO)ncn2)n1` (stereo not drawn) the figure was -0.219%. Consider `Cc1ccccc1OCC(O)CN1CCC(c2ccn[nH]2)CC1` (stereo not drawn), for which the INHIBITION was -17.6%.

Regarding `COc1ncccc1C(=O)N1CCC2(CC1)CC(OC)CO2` (stereo not drawn), the INHIBITION worked out at 25.8%.

Take `COc1cc(N2CCC3(CC2)CC(N2CCN(C)CC2)CO3)ncn1` (stereo not drawn): the INHIBITION is listed as 26%. With `CS(=O)(=O)N1C[C@H]2CC[C@@H](C1)N(C(=O)CCn1cnc3ccccc31)C2` the figure was 12.9%; with `CC(C)CCn1cc(C(C(=O)O)N2CCC(c3ccncc3)CC2)cn1` (stereo not drawn), 23.9%. To `CNC(=O)[C@@H]1C[C@@H]2CCN(Cc3ccoc3)C[C@H]2O1` belongs 30.3%. With `Cc1ccc2c(c1)OC1(NC2=O)C(=O)N(C)c2ccccc21` (stereo not drawn) the figure was 31.6%; with `CCc1nc2c(c(N3CCOCC3)n1)CCN(C(=O)N1CCCC1)CC2`, -28.4%. For the compound `CN(C)C(=O)N1C[C@H]2CCC[C@@]2(COc2ccccn2)C1`, the INHIBITION came to -9.67%.

In the case of `CC(C)c1nnc2n1CCN(C(=O)CN(C)Cc1ccccc1)C2`, the INHIBITION was 12.7%. Turning to `Cc1nnc(C2CCN(C(=O)c3ccc4[nH]ccc4c3)CC2)s1`, the INHIBITION is -5.64%. To `Cc1ccc(OCC(=O)Nc2cc(C(=O)O)cc(S(C)(=O)=O)c2)cc1C` belongs 45.6%; to `CS(=O)(=O)c1ccc(NC(=O)NCc2ccc3c(c2)CCC3)cn1`, 24%. `Cc1n[nH]c(C)c1C1CCCN1C(=O)NC(C)(C)C` (stereo not drawn): the INHIBITION was found to be 31.1%. With `O=C(O)c1c(-c2cccnc2)ncc2c1CCN(CC1CCOC1)C2` (stereo not drawn) the figure was -21.1%; with `CCCC(=O)NC1CCCN(c2nc3ccccc3cc2CO)C1` (stereo not drawn), 7.19%. As for `CN(C)c1nccc(C2CCCCN2Cc2cnn3cccnc23)n1` (stereo not drawn), the INHIBITION was determined as -29.9%. With `CCOc1ccnc(N2CCN(C(=O)c3cccc(C#N)c3)CC2)n1` the figure was -13.7%. To `O[C@H]1CN(c2nc(-c3ccccc3)no2)C[C@@H]1N1CCOCC1` belongs -22.7%; to `O=C(c1ccncc1)N1CCc2ncnc(C3CC3)c2CC1`, 27.6%.

`COc1ccc2nnc(CCC(=O)NCc3cccn3C)n2n1`: the INHIBITION turned out to be 9.57%. As for `Cc1cc(C)c2cc(CNC(C)C)c3nn(C)c(=O)n3c2c1`, the INHIBITION was determined as 64.9%.

`Cc1c(C(=O)NCC2CCCO2)nnn1-c1cccc2c1CCN(C)C2` (stereo not drawn): the INHIBITION was 29.2%. With `Cc1ccc(N2CCC3(CCN(C(=O)c4ccnnc4)CC3)CC2)nn1` the figure was -6.21%; with `O=C(C1CC(=O)N(c2n[nH]c3cc(Br)ccc23)C1)N1CCCC1` (stereo not drawn), -19.4%. With `CCOC(=O)[C@]12CCCN(Cc3ccco3)C[C@H]1CN(S(C)(=O)=O)C2` the figure was 6.67%; with `c1ccc(CN2C[C@@H]3CC[C@H]2CN(Cc2nnc(C4CC4)o2)C3)cc1`, 45.4%. Turning to `O=C(NCC1CC1)Nc1ccc(OCC(F)(F)F)nc1`, the INHIBITION came out at 23.73%. With `CC(C)c1nc(C2CCCN2Cc2ccno2)no1` (stereo not drawn) the figure was 17%; with `O=C(Nc1ccc2c(c1)OCO2)c1ccc(N2CCCC2)nn1`, 43.8%; with `CNC(=O)c1cc2c(nc1N(C)C)CCN(S(=O)(=O)CC(C)C)CC2`, -22.8%. To `CCc1ccccc1CNC(=O)CNC(=O)C(C)(C)C` belongs -11.5%; to `COC(=O)CC(NC(=O)c1ccccc1OC)c1cccs1` (stereo not drawn), 40%; to `CN(C)C(=O)c1cccnc1N1CCOC(c2ccc(Cl)cc2)C1` (stereo not drawn), 55%.

With `Cc1cc(C)c(CNC(=O)NCC(O)c2cccc(F)c2)c(=O)[nH]1` (stereo not drawn), the INHIBITION came out at 27.9%. To `Cc1cc(C)n(CC(=O)N2CCCCC2CCc2cccs2)c(=O)n1` (stereo not drawn) belongs 31.2%; to `CCc1c(C)sc2c1c(N)nc(=O)n2CCN1CCOCC1`, -39.7%; to `CC(C)CCc1noc(C[S+]([O-])CC(=O)NCc2ccccc2)n1` (stereo not drawn), 55.3%.

`Cc1noc(NCc2cn(C)nc2-c2ccncc2)n1`: the INHIBITION was 19.4%. To `Cc1noc(CCNC(=O)NCC(=O)NCc2ccccc2)n1` belongs -176%; to `CN(C)C(=O)N1CC(C(=O)NCC2CC2)C2(CCOCC2)C1` (stereo not drawn), 36.7%. To `CN(C)C[C@H]1C[C@@H]2CN(C(=O)c3ccco3)C[C@@H]2O1` belongs 42.3%; to `Cc1nn(C)c(C)c1C1CCCN1C(=O)c1cnc2onc(C)c2c1` (stereo not drawn), -2.53%; to `CCc1nnc(C(C)N2CCC(NC(=O)C3CCCCC3)CC2)o1` (stereo not drawn), 11.3%. With `CCc1noc(-c2cccc(OCC(=O)NC(C)C)c2)n1`, the INHIBITION is listed as 48.7%. As for `CC(C)=CCC1(CO)CCCN(S(=O)(=O)N2CCCC2)C1` (stereo not drawn), the INHIBITION is 91.2%. Turning to `CCN1CCc2c(cccc2NC(=O)CN(C)C2CCSC2)C1` (stereo not drawn), the INHIBITION was 34.1%. With `CCn1cc(CN2C[C@@H]3CCCN3C[C@@H]2CCSC)cn1` the figure was 24.4%; with `c1nc2c(c(-c3ccsc3)n1)CCN(Cc1ccoc1)CC2`, 20.1%. To `Cc1csc(C(Cc2ccsc2)NC(=O)C2CCN(S(C)(=O)=O)CC2)n1` (stereo not drawn) belongs -11.7%; to `Cc1cc(C(=O)N2CCc3nnc(N(C)C)cc3C2)c(C)n1C1CC1`, 19.4%. With `CC1(C(=O)N2CCOCC2)CN(Cc2ccccc2F)CCO1` (stereo not drawn) the figure was 25.6%; with `CO[C@@H]1CCN(Cc2cnn(C)c2)[C@@H]2CN(Cc3ccco3)C[C@@H]21`, 7.11%; with `CC(=O)c1c(C)nn(S(=O)(=O)c2ccc(Cl)cc2)c1C`, -16.6%. As for `CC(C)N1[C@H](Cn2cncn2)C[C@@H]2CN(c3ncccn3)CC[C@@H]21`, the INHIBITION is 20.1%.

Turning to `O=S(=O)(C1CC1)N1CC[C@H]2OCC[C@@]2(COc2ncccc2F)C1`, the INHIBITION is on record as -58.9%.

As for `CC(C)[C@H]1COC(=O)N1CC(=O)N(C)CCCn1cccn1`, the INHIBITION is 42.1%. With `CCC(C(=O)Nc1ccc2c(C)n[nH]c2c1)N1CCCC1=O` (stereo not drawn) the figure was 53.6%. To `CC(Cn1ccnc1)NC(=O)Nc1ccccn1` (stereo not drawn) belongs 29.95%; to `Cc1cc(C(=O)NC2CCN(c3ncccc3C#N)CC2)no1`, 5.23%. With `Cc1cc(C(=O)NCc2ccnc(N3CCN(C)CC3)c2)no1` the figure was 17.34%. For `CCC(Nc1nccc(C2CCCC2)n1)c1ccncc1` (stereo not drawn), the INHIBITION is recorded as 84.1%. In the case of `COCCNc1cc(-c2ccccc2C(=O)O)c2cc[nH]c2n1`, the INHIBITION is 30.3%. With `NC(=O)c1csc(C(=O)N2CCCCC2Cn2cccn2)c1` (stereo not drawn) the figure was 17.8%; with `CC(C)N(CCNC(=O)c1[nH]nc2ccc(I)cc12)C(C)C`, 58.2%.

Consider `O=C(C1CCCN(CCc2ccc3c(c2)CCO3)C1)N1CCCC1` (stereo not drawn), for which the INHIBITION was 6.11%.

On to `O=C1N(Cc2ccc(F)c(F)c2)CCCC1(O)CNCc1ccccn1` (stereo not drawn), for which the INHIBITION was found to be 4.25%. Regarding `Cc1ccc(C(=O)N2C[C@@H](NS(C)(=O)=O)[C@H](C(C)C)C2)cc1O`, the INHIBITION stood at 18%. With `Cc1ccc(C2CSCCN2C(=O)NCc2cccnc2)cc1` (stereo not drawn) the figure was 4.66%.

Consider `O=C(Cc1ccccn1)N1CCc2ncnc(NC3CCC3)c2CC1`, for which the INHIBITION turned out to be 38.5%.

In the case of `CNC(=O)N1CCC2(CC1)c1ncc(-c3cccc(F)c3)n1CCN2C`, the INHIBITION is 63.3%. With `Nc1cc(C(=O)N2CCCC(C(=O)CCc3ccccc3)C2)ccn1` (stereo not drawn) the figure was 49.3%; with `CCS(=O)(=O)NC(CCSC)C(=O)Nc1cc(F)ccc1C` (stereo not drawn), 67.1%. For the compound `O=C(CCCOc1ccccc1F)NCCCC(=O)Nc1cn[nH]c1`, the INHIBITION is given as 51.7%. To `Cc1c(I)cccc1C(=O)NCc1nnc[nH]1` belongs 51.5%. `C[C@@H]1CC[C@@H](C)N1C(=O)c1cc(COc2ccccc2)[nH]n1`: the INHIBITION was determined as 36.7%. With `CCc1nc(CN2CCCN(C(=O)COCC3CC3)CC2)cs1` the figure was 54.3%. As to `CCOC(=O)N1CCN(c2nc(NC)c3ccccc3n2)CC1`, the INHIBITION came to 45%. To `COc1ccc(-n2cccn2)cc1S(=O)(=O)N1C[C@H](C2CC2)[C@@H](N)C1` belongs 12.8%; to `CC(C)(CNC1CCCN(Cc2ccccn2)C1)CN1CCOCC1` (stereo not drawn), 33%; to `Cc1nc(C#N)c(N2CCC(c3nc(-c4ccccc4)no3)CC2)o1`, 57.6%. With `Cc1cccc(C(=O)N2C[C@@H]3CC[C@H](Oc4cccc(F)c4)[C@@H]3C2)n1` the figure was 25.6%; with `CNC(=O)CNC1CC2(CCN(c3ncccn3)CC2)c2ccccc21` (stereo not drawn), 2.4%; with `O=C(CC1CCCO1)NS(=O)(=O)Cc1cc(-c2ccccc2)no1` (stereo not drawn), 25%. To `CCC(C)S(=O)(=O)N1CCc2nc(C3CCNCC3)ncc2C1` (stereo not drawn) belongs 57.5%.

The record behind these values is ChEMBL document CHEMBL4513216, “Probing the Open Global Health Chemical Diversity Library for Multistage-Active Starting Points for Next-Generation Antimalarials” (ACS Infect Dis, 2020).
